# Laboratory results reported in PubChem BioAssay (NCATS).
# “And” between values parts separate entries of the source, which are not always exact repeats. Equal entries are not always repeated. Records with an inconclusive call do not appear. Unmarked numbers belong to inactive results. The source made the active and inactive calls. Calls follow the shape of the dose curve; as a rule, active = well fitted curve in the direction sought with a large enough effect; inconclusive = small, poorly fitted or top-dose-only effect, or another doubt; inactive = no such curve, though single readings can be large; an effect the other way counts as inactive or inconclusive.
# Experiments:
# [1] = target: Cellular tumor antigen p53 (Homo sapiens) (UniProt P04637); test: Primary qHTS for small molecule compounds that upregulate eGFP-tagged delta133p53alpha (in N-terminal) cells. (AID 2060322); details: NCI-H358 eGFP-delta133p53alpha fluorescence, 24 h; activation: stronger effect = higher value; also: nearly all actives have a fitted effect of over 75% in size;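 as to activation: cells pre-induced with doxycycline then dosed without doxycycline; series mostly up to about 56 µM; 0% = DMSO vehicle and 100% = reference activator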
# Chain of Cellular tumor antigen p53 (Homo sapiens) (P04637 whole entry, looked up): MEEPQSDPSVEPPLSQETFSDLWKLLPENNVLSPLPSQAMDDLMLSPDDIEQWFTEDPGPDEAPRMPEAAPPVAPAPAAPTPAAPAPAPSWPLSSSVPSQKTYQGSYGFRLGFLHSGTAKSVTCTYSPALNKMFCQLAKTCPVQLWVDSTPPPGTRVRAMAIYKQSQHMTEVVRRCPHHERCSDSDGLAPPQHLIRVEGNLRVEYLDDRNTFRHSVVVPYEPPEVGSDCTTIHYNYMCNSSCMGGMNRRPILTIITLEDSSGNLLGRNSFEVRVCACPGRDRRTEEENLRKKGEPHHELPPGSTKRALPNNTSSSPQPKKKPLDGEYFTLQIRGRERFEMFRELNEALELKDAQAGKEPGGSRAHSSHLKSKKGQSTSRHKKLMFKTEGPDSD
# In short: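 NCI-H358 cells pre-induced 24 h with 10 ng/ml doxycycline for eGFP-delta133p53alpha, plated dox-free and exposed 24 h at 37C to titrated compounds. Fixed, Hoechst-stained; gated GFP peak intensity by laser scanning cytometry, normalized to DMSO (0%) and 57.5 uM 5-azacytidine (100%).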
# [2] = BET inhibitor-based combinations targeting novel dependencies in MECOM-rearranged (r) AML: SET-2 cell line (AID 2202231); details: SET-2 AML cells viability, CellTiter-Glo luminescence, 48 h; viability: stronger effect = lower value, concentration not given here; also: nearly all actives have a fitted effect of over 35% in size;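 as to viability: plate controls were DMSO treated cells for no effect and wells without cells for full effect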
# In short: (§1)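 Cells were plated at 500 per well and exposed to an 11-point dose series of each drug for 48 hr. Viability was measured by CellTiter-Glo luminescence, normalized to DMSO and empty-well controls, and summarized as AUC and per-cell-line Z-AUC.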
# [3] = BET inhibitor-based combinations targeting novel dependencies in MECOM-rearranged (r) AML: OCI-AML3 cell line (AID 2202232); details: Potency: OCI-AML3 viability; also: nearly all actives have a fitted effect of over 35% in size;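 as to viability (% of control): series mostly up to about 46 µM; plate controls were DMSO vehicle wells for no effect and wells without cells for full effect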
# In short: as §1
# [4] = BET inhibitor-based combinations targeting novel dependencies in MECOM-rearranged (r) AML: MV-4-11 cell line (AID 2202233); also: nearly all actives have a fitted effect of over 45% in size
# In short: (§2)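 Activity is given as area under the curve and as Z-AUC, mean-centred within each cell line. It comes from 11-point dose curves normalized to DMSO and empty wells. CellTiter-Glo luminescence was read after 48 hr drug exposure of 500 cells/well.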
# [5] = BET inhibitor-based combinations targeting novel dependencies in MECOM-rearranged (r) AML: HNT-34 cell line (AID 2202234); also: nearly all actives have a fitted effect of over 35% in size;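 as to viability (% of control): plate controls were vehicle wells for no effect and cell-free wells for full effect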
# In short: as §2
# [6] = BET inhibitor-based combinations targeting novel dependencies in MECOM-rearranged (r) AML: UCSD-AML1 cell line (AID 2202235); also: nearly all actives have a fitted effect of over 40% in size;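 as to viability (% of control): series mostly up to about 46 µM; plate controls were DMSO vehicle wells for no effect and blank wells for full effect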
# In short: as §2
# [7] = BET inhibitor-based combinations targeting novel dependencies in MECOM-rearranged (r) AML: AML-191 cell line (AID 2202236; also: nearly all actives have a fitted effect of over 35% in size;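 as to viability (% of control): plate controls were vehicle wells for no effect and wells without cells for full effect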)
# In short: as §1
# [8] = BET inhibitor-based combinations targeting novel dependencies in MECOM-rearranged (r) AML: AML-194 cell line (AID 2202237; also: nearly all actives have a fitted effect of over 40% in size;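 as to viability (% of control): plate controls were vehicle wells for no effect and wells without cells for full effect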)
# In short: as §1
# Potency is read from the fitted curve at half-maximal effect.
Compound,activation [1],viability [2],Potency [3],Potency [4],Potency [5],Potency [6],Potency [7],Potency [8],Potency [2],Potency [1],viability (% of control) [3],viability (% of control) [6],viability (% of control) [8]
Cc1c(CCOc2ccc(C(=O)O)cc2)c2cc(Cl)ccc2n1C(c1ccccc1)c1ccccc1,-25%,114%,inactive,inactive,inactive,inactive,inactive,inactive,–,–,–,–,–
O=C(O)c1cc(O)c2c(c1)C(=O)c1cccc(O)c1C2=O,-15.1%,115%,5900 nM (active),inactive,inactive,inactive,inactive,inactive,–,–,–,–,–
CCC[C@H](N[C@@H](C)C(=O)N1[C@@H]2CCCC[C@H]2C[C@H]1C(=O)O)C(=O)OCC,-22.1%,110%,inactive,inactive,inactive,–,inactive,–,–,–,–,–,–
O=NN(CCCl)C(=O)NC1CCCCC1,-3.35% and 3.74%,112%,inactive,inactive,inactive,inactive,inactive,inactive,–,–,–,–,–
O=C(O)C(O)Cc1ccc(O)c(O)c1 (centres undefined),-12.6%,99.8%,inactive,inactive,inactive,inactive,inactive,inactive,–,–,–,–,–
CC(=O)OCCN1C(=O)c2c(C)nc3ccc(S(=O)(=O)N4CCOCC4)cc3c2C1=O,22.9%,121%,inactive,inactive,inactive,inactive,inactive,inactive,–,–,–,–,–
C[Se]CCC(N)C(=O)O (centres undefined),-7.89%,105%,inactive,inactive,inactive,inactive,inactive,inactive,–,–,–,–,–
O=C(NCCO[N+](=O)[O-])c1cccnc1,-0.853% and 0.837%,114%,inactive,4680 nM (active),inactive,inactive,–,inactive,–,–,–,–,–
Oc1ccc(C2=Cc3ccc(O)cc3OC2)cc1,5.86%,–,525 nM (active),662 nM (active),1180 nM (active),1320 nM (active),2950 nM (active),10500 nM (active),2090 nM (active),–,–,–,–
COC(=O)Nc1nc2ccc(Sc3ccccc3)cc2[nH]1,-17.6% and 21.8%,–,742 nM (active),934 nM (active),525 nM (active),–,468 nM (active),417 nM (active),1180 nM (active),–,–,–,–
O=c1ccn([C@@H]2O[C@H](CO)[C@H](O)[C@@H]2F)c(=O)[nH]1,-22.6%,107%,inactive,inactive,inactive,inactive,inactive,inactive,–,–,–,–,–
CC(C)Oc1cc(Nc2nc(N[C@@H](C)c3ccc(F)cn3)ncc2Cl)[nH]n1,–,–,16600 nM (active),93.4 nM (active),16600 nM (active),–,417 nM (active),–,18600 nM (active),24300 nM (active),–,–,–
O=C(O)c1ccc2cc(-c3ccc(O)c(C45CC6CC(CC(C6)C4)C5)c3)ccc2c1,-20.4%,–,525 nM (active),934 nM (active),1050 nM (active),934 nM (active),–,1050 nM (active),590 nM (active),–,–,–,–
CC(C)[C@H](CO)Nc1nc(Nc2cccc(Cl)c2)c2ncn(C(C)C)c2n1,–,–,18600 nM (active),3720 nM (active),16600 nM (active),26300 nM (active),–,16600 nM (active),16600 nM (active),24300 nM (active),–,–,–
Cc1cc(C2CCCCC2)n(O)c(=O)c1,25.4%,–,10500 nM (active),4170 nM (active),10500 nM (active),16600 nM (active),11800 nM (active),10500 nM (active),18600 nM (active),–,–,–,–
Cn1cc(C2=C(c3c4n(c5ccccc35)CCC(CN)C4)C(=O)NC2=O)c2ccccc21 (centres undefined),–,103%,–,4810 nM (active),5390 nM (active),–,–,–,–,27300 nM (active),88.4% [at 8.46 µM],97.4% [at 8.46 µM],98.9% [at 8.46 µM]
Nc1nc(Cl)nc2c1ncn2[C@H]1C[C@H](O)[C@@H](CO)O1,24.5%,–,83.3 nM (active),93.4 nM (active),74.2 nM (active),29.5 nM (active),83.3 nM (active),74.2 nM (active),263 nM (active),–,–,–,–
CC1(C)Cc2c(sc(NC(=S)NC(=O)c3ccccc3)c2C(=O)O)CO1,-34.5%,110%,inactive,inactive,inactive,inactive,–,inactive,–,–,–,–,–
